# Sampled rows, rich in hits. Any-hit rate of the full collection: about 21%.
# CHX counter-1 – Cycloheximide Counterscreen for Small Molecule Inhibitors of Shiga Toxin. 300,000 tested, 12% active. cell reporter, cycloheximide protein synthesis inhibition counterscreen. max response, %. AID 2314, 2010; in the data active = max response mostly above about 13%, no sharp cut-off; inactive = mostly below about 14%; note: read at 38.3 µM for the half of the compounds with a filed dose
# Shiga inhibitor – A qHTS for Small Molecule Inhibitors of Shiga Toxin | Vero cells, Shiga toxin protein synthesis inhibition reporter | inhibition, % at 38.7 µM | 290,000 tested, 9.2% active | AID 2315, 2010; in the data active = inhibition mostly above about 28%, no sharp cut-off; inactive = mostly below about 43%
# Pf growth 96h – Primary qHTS for delayed death inhibitors of the malarial parasite plastid, 96 hour incubation. P. falciparum luciferase reporter growth, 96 h. Potency, µM (series often up to 28.7 µM), most hits filed as inhibitors. 320,000 tested, 6.9% active
#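 Two parasite generations (96 h, 37 C, 5% CO2) of compound exposure in infected erythrocytes (0.05% parasitemia, 2% hematocrit). Luciferase-reporter P. falciparum; decreased luminescence indicates inhibited growth, aimed at apicoplast-acting delayed death.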
# Pf growth 48h – Primary qHTS for delayed death inhibitors of the malarial parasite plastid, 48 hour incubation; P. falciparum luciferase growth in erythrocytes, 48 h; 310,000 tested, 5.9% active; Potency, µM (top dose mostly 28.7 µM), actives largely listed as inhibitors
#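 Growth was read as firefly luciferase luminescence after a 48 h, 37 C, 5% CO2 exposure of compounds to reporter-bearing P. falciparum cultures (0.1% parasitemia, 2% hematocrit final) in Albumax-supplemented RPMI 1640.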
# NS1 inh – qHTS Assay for Inhibitors of Influenza NS1 Protein Function. AID 2326, 2010. Potency, µM (titrated, usually from 46.1 µM). 270,000 tested, 0.4% active; calls by dose curve; note: actives are rising curves; nearly all actives have a fitted effect of over 50% in size
#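 In this qHTS, NS1 from influenza A is expressed in budding yeast, where it slows growth. Cells are switched from glucose to 2% galactose medium (pH 6.0, -URA), treated with compound, and growth recovery is read at OD600.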
# CHX counter-2 – Cycloheximide Counterscreen for Small Molecule Inhibitors of Shiga Toxin (Confirmatory); Cycloheximide counterscreen, protein synthesis reporter, Shiga toxin assay; AID 2318, 2010; shares compounds with Shiga inhibitor; Potency, µM (top dose mostly 38.3 µM), actives largely listed as activators; 510 tested, 3% active; calls by dose curve
# Numbers stand for hits; i = inactive; ? = inconclusive; nt = not tested or not shown; [ ] = another dose, or the depositor's remark. Unless noted, calls come from the whole dose curve; as a rule, active = well fitted inhibition curve with a large enough effect; inconclusive = small, poorly fitted or top-dose-only effect, or another doubt; inactive = no such curve, though single readings can be large or run the other way.
SMILES,CHX counter-1,Shiga inhibitor,Pf growth 96h,Pf growth 48h,NS1 inh,CHX counter-2
CC(C)CC(NC(=O)C1CCCCC1)C(=O)NC(C)c1ccccc1 (configuration not stated),i,i,i,i,i,nt
OC1C[N+]2(CCCCC2)C1,i,30,i,?,i,i
CCn1c(P(C)(=O)O)nc2cc(NC(=O)c3ccccc3F)ccc21,i,32,i,i,nt,i
CCOC(=O)Nc1ccc2c(c1)Nc1ccccc1S2,i,31,nt,i,i,i
COCCCNC(=S)NCCNc1nc2c(C)c(C)ccc2cc1C#N,i,i,i,?,i,nt
CN(C)c1ccc(C(=O)NCc2ccc3c(c2)CCO3)cc1,i,55,i,i,i,i
CC(C)CC1=C/C(=C/c2ccc(-c3ccccc3)o2)C(=O)O1,i,40,?,?,i,i
COc1ccc2c(c1OC)C(=O)OC2Nc1nc2ccccc2s1 (configuration not stated),i,i,i,i,i,nt
CC1O[C@@H]2O[C@](O[C@H](C)CC[C@@H](C)O)(c3ccccc3)O[C@@H]2C[C@H]1O (some centres not stated),nt,nt,i,i,nt,nt
COc1ccccc1C(=O)CSc1nccn1C,i,22,i,i,i,i
COc1ccc(CC(=O)NC(C)c2nnc(SCC(=O)Nc3nc(C)cs3)n2C)cc1 (configuration not stated),i,30,i,i,i,i
COc1ccc(N2CCN(Cc3nc4c(c(=O)n(C)c(=O)n4C)n3Cc3ccccc3C)CC2)cc1,nt,nt,nt,nt,i,nt
CN(C)C(=O)c1cc(C(=O)c2ccccc2Br)c[nH]1,i,i,i,i[0.00184 µM],i,nt
COc1ccccc1N(CC(O)Cn1nc(C)cc1C)S(=O)(=O)c1ccccc1 (configuration not stated),i,i,?,i,nt,nt
COc1cccc(C(=O)NNC(=O)C2CC(C)=C(C)CC2C(=O)O)c1 (configuration not stated),i,37,i,i,i,i
CNC(=S)NNc1nc(C)cc(C)n1,i,i,i,i[5.75 µM],nt,nt
C[C@@]12C(=O)N(CC3CCCO3)CC(=O)N1[C@H]1c3ccccc3OC[C@@H]1[C@@H]2c1ccccc1 (some centres not stated),nt,nt,?,i,nt,nt
CC(=O)Nc1cccc2ncccc12,i,41,4.1µM,i,i,i
Cc1cccc2c1[nH]c1nc(N/N=C\c3ccco3)nnc12,i,i,i,i,i,nt
COc1ccc(C2=CC(c3ccc(C)cc3)n3nnnc3N2)cc1 (configuration not stated),i,69,?,?,i,i
CCCNC(=O)C(Cc1ccccc1)NC(=O)Cc1ccccc1 (configuration not stated),nt,nt,?,i,nt,nt
COc1ccccc1C1OC2=C(Nc3ccc([N+](=O)[O-])cc3N2)C1=O (configuration not stated),i,i,?,?,i,nt
O=C(Nc1ccc(/C=C/c2nc3ccccc3o2)cc1)c1ccc(F)cc1,i,37,?,?,i,2.2µM
Cc1ccc(NC(=O)C2CCCCC2)cc1C,nt,nt,i,?,nt,nt
COc1ccc(N(C(=O)c2csnn2)C(C(=O)NC2CCCC2)c2cccs2)cc1 (configuration not stated),i,56,1.5µM,i,i,i
SMILES,CHX counter-1,Shiga inhibitor,Pf growth 96h,Pf growth 48h,NS1 inh,CHX counter-2
COc1ccc(C(=O)Nc2cccc(C(=O)N3CCN(C)CC3)c2)cc1,i,37,0.13µM,i,i,i
CN(C)/C=N/c1cc(=O)[nH]c(=O)n1C,i,i,i,i,?,nt
O=C(Nc1ccc(S(=O)(=O)Nc2nccs2)cc1)C1=NN(c2ccccc2)C(=O)CC1,i,i,?,?,i,nt
Cc1ccc(-c2nnc(SCC(=O)NC3CCCC3)n2C)cc1,i,69,?,i,i,i
Cc1ccc(N/C(C(Cl)=C(Cl)Cl)=C(/Cl)[N+](=O)[O-])c(C)c1,i,23,?,?,i,i
O=C(Nc1ccc2c(c1)OCCO2)C1CCCN(S(=O)(=O)c2cccs2)C1 (configuration not stated),i,i,nt,i,i,nt
CCCC[C@@H]1C[C@H]1[C@@H](NC(=O)c1ccco1)c1ccc(Cl)cc1,i,84,?,?,i,i
CCNc1c(NC(=O)c2cccs2)c(=O)oc2ccccc12,i,30,i,i,i,i
CC(C)(COP(=O)(O)OP(=O)(O)OC[C@H]1O[C@@H](n2cnc3c(N)ncnc32)[C@H](O)[C@@H]1OP(=O)(O)O)C(O)C(=O)NCCC(=O)NCCS (some centres not stated),nt,nt,i,i,nt,nt
CCCCSCCCNC(=O)c1ccc(CS(=O)(=O)c2ccc(OC)cc2)o1,i,i,?,?,i,nt
O=C(Nc1cccc(-c2csc(Nc3ccc(Cl)cc3)n2)c1)c1ccccc1,i,29,?,?,i,?
COc1ccc(C(=O)NCC(=O)N/N=C/c2ccc(C)o2)cc1OC,i,i,i,i,i,nt
CCOC(=O)c1cc2sccc2n1CCCN1C(=O)c2ccccc2C1=O,i,110,i,i,i,i
CC1CCCC(C)N1C(=O)Cn1nnc(-c2ccccc2)n1 (configuration not stated),i,33,i,i,i,i
CC(C(=O)Nc1cccnc1)c1ccc([N+](=O)[O-])cc1 (configuration not stated),i,i,i,?,nt,nt
O=C(NCc1ccccc1Cl)c1ccccc1Oc1ccccc1,i,i,?,i,i,nt
COc1ccc(N(CC(=O)Nc2ccc(Cl)cc2)S(=O)(=O)c2c(C)n[nH]c2C)cc1,i,24,i,?,i,i
OCCCc1nc2ccccc2n1Cc1ccccc1,i,i,?,i,i,nt
Cc1ccc(C2(O)CN(c3ccccc3C)C3=[N+]2CCS3)cc1 (configuration not stated),i,48,i,?,i,i
COCCNC(=S)Nc1ccccc1Cc1ccccc1,i,i,?,?,nt,nt
CC(=O)/C(C#N)=C1\NC(=O)C(Cc2ccc(C)c(C)c2)S1 (configuration not stated),i,34,?,i,i,i
c1ccc(OCCCn2ccnc2)cc1,i,42,i,i,i,i
Cc1ccccc1S(=O)(=O)Nc1ncnc2ccccc12,i,33,i,i,i,i
O=C(/C=C/c1ccccc1)NCCc1ccc2c(c1)OCCO2,i,36,i,i,i,i
O=C(CC1CC2CCC1C2)NCCc1ccc(Cl)cc1 (configuration not stated),i,49.4,i,i,i,i
COc1ccc(N2CCN(c3oc(COc4ccccc4Cl)nc3C#N)CC2)cc1,i,35,?,?,i,?
c1ccc(-c2ccc(Oc3cc(N4CCOCC4)nc(-c4ccccc4)n3)cc2)cc1,i,i,i,?,i,nt
CC1=NCCN1CCNC(=O)Nc1cc(C)cc(C)c1,i,i,i,i,i,nt
O=C(COC(=O)c1cncc(Br)c1)Nc1nc(-c2ccc(F)cc2)cs1,i,27,i,i,i,?
O=C1CNC(=O)/C(=C/c2ccco2)N1,i,i,i,i,nt,nt
